# PubChem BioAssay (Tox21)
# The source made the active and inactive calls. Calls follow the shape of the dose curve; as a rule, active = well fitted curve in the direction sought with a large enough effect in the repeat runs; inconclusive = weak or mixed curves; inactive = flat fitted curve, though single readings scatter.
# Assay: qHTS assay to test for compound auto fluorescence at 535 nm (green) in HEK293 cell free culture (AID 720682)
# Settings: cell-free medium, green autofluorescence 485/535 nm; series mostly up to 91.3 µM
# Excerpt: U.S. Tox21 Program National Center for Advancing Translational Sciences [NCATS] NIH Chemical Genomics Center [NCGC] U.S. Environmental Protection Agency [EPA] National Institutes of Environmental Health Sciences [NIEHS] National Toxicology Program [NTP] U.S. Food and Drug Administration [FDA] Tox21 Assay Overview: Compound auto fluorescence often interferes with screening of the compound library against various biological targets and signaling pathways. Some of these compounds may have fluorophoric properties. Such properties may interfere with the assay outputs resulting in false positives and/or negatives. To decrease such complications and ensure the compound activities are relevant in terms of biological response, the Tox21 10K compound library was screened for auto fluorescence. From the fluorophores used as reporter signals in our screening assays, the auto fluorescence equivalencies of compounds against three fluorophores have been evaluated: Triamterene, Fluorescein and Rose Bengal sodium for blue, green and red fluorescence, respectively. The fluorescence intensities were measured using Excitation/Emission wavelengths at 405/460nm, 485/535nm and 540/590nm for blue, green and red labels, respectively. This assay includes the green fluorescence data.
# Tox21 Assay Protocol Summary: 5 uL of culture medium (DMEM containing 10% FBS) per well was dispensed into black wall/clear bottom 1536-well plates using a Multidrop Combi Dispenser (ThermoFisher Scientific, Waltham, MA). After 23 nL compound or DMSO vehicle was transferred into assay plate by a pintool work station (Kalypsys, San Diego, CA), fluorescence intensities in the assay plates were measured by an Envision (PerkinElmer, Shelton, CT) plate reader using three labels for measuring blue, green and red fluorescence at […] 460, 535 and 590nm respectively.
row,Compound,outcome
1,FC(F)(F)c1ccc(Cl)cc1,inactive
2,Cc1ccc(O)c(C)c1,inactive
3,COS(=O)(=O)OC,inactive
4,NNc1ccccc1,inactive
5,O=S(=O)(O)OOS(=O)(=O)O,inactive
6,CCOC(=O)CC(SP(=O)(OC)OC)C(=O)OCC (stereo not given),inactive
7,CC(C)c1cccc(C(C)C)c1O,inactive
8,Sc1ccccc1,inactive
9,COP(=S)(OC)SCN1C(=O)c2ccccc2C1=O,inactive
10,ClCCOCCCl,inactive
11,CC12CC1(C)C(=O)N(c1cc(Cl)cc(Cl)c1)C2=O (stereo not given),inactive
12,O=[N+]([O-])c1ccc(Cl)cc1,inactive
13,Cc1cc(Cl)ccc1OC(C)C(=O)O (stereo not given),inactive
14,[N-]=[N+]=CC(=O)OC[C@H](N)C(=O)O,inactive
15,O=C(O)C1C(C(=O)O)C2(Cl)C(Cl)=C(Cl)C1(Cl)C2(Cl)Cl (stereo not given),inactive
16,Cc1cc(O)ccc1Cl,inactive
17,CSc1nnc(C(C)(C)C)c(=O)n1N,inactive
18,CN(C)C(=O)Cl,inactive
19,Cc1ccc(N)cc1,inactive
20,C[C@H]1C(=O)O[C@@H]2CCN3CC=C(COC(=O)[C@](C)(O)[C@]1(C)O)[C@H]23,inactive

row,Compound,outcome
1,OC[C@@H](O)[C@H]1O[C@@H]2O[C@H](C(Cl)(Cl)Cl)O[C@@H]2[C@H]1O,inactive
2,CNC(=O)O/N=C(\SC)C(=O)N(C)C,inactive
3,CCNc1nc(Cl)nc(NC(C)C)n1,inactive
4,CCCCC(CC)C(=O)Cl (stereo not given),inactive
5,OCCCCO,inactive
6,COP(=S)(OC)Oc1ccc(SC)c(C)c1,inactive
7,C[C@]12CC[C@H](O)CC1=CC[C@@H]1[C@@H]2CC[C@]2(C)C(=O)CC[C@@H]12,inactive
8,Nc1ncc([N+](=O)[O-])s1,inactive
9,Nc1ccc([As](=O)(O)O)cc1,inactive
10,Cc1cccc(N)c1C,inactive
11,COC(=O)Nc1cccc(OC(=O)Nc2cccc(C)c2)c1,inactive
12,N#Cc1cccc(C#N)c1,inactive
13,O=C(O)COc1ccccc1,inactive
14,O=C(O)Cc1ccccc1,inactive
15,CCOP(=S)(OCC)Oc1ccc([N+](=O)[O-])cc1,inactive
16,Nc1ccc(N)cc1,inactive
17,COc1nc(NC(C)C)nc(NC(C)C)n1,inactive
18,CNCC(O)c1ccc(O)cc1 (stereo not given),inactive
19,O=[N+]([O-])c1ccc(Cl)c(Cl)c1,inactive
20,N#Cc1ccccn1,inactive
